PubChem BioAssay AID686940 (The Scripps Research Institute Molecular Screening Center, 2013)
Screen size: about 370,000 compounds; about 2,600 (0.7%) were called active. This excerpt belongs to a sample that is enriched for actives. Unmarked numbers belong to inactive results.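 The calls were made as follows: active = inhibition above a per-plate cutoff, mean inhibition of test wells between control levels plus 3 SD (cut at about 38% in these data); inactive = the rest.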

What follows are molecules tested against COUP transcription factor 2 (Homo sapiens) (UniProt P24468) (assay: NR2F2 transcriptional activity inhibitors, primary screen, cell-based, luciferase reporter, HEK293T, luminescence (AID 686940;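 also: cells cotransfected with COUP-TFII expression vector driving the NGFI-A reporter; 0% = median of COUP-TF2 test wells and 100% = reporter-only cells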)). Details: HEK293T NGFI-A luciferase reporter, at 8.6 µM, active compounds read high.
COUP transcription factor 2 (Homo sapiens), sequence (P24468 whole entry, looked up): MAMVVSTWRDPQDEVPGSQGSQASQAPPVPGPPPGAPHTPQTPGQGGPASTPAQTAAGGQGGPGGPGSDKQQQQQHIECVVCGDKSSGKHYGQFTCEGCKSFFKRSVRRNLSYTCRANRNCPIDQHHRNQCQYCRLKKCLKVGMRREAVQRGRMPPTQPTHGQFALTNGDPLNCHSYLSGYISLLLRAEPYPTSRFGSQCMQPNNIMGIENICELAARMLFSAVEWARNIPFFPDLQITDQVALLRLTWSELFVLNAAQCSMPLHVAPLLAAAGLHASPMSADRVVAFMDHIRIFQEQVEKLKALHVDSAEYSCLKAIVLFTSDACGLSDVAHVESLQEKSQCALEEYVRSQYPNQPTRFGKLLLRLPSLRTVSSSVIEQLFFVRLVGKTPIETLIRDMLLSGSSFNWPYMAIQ
For CC(=O)c1c(C)oc2ccc(NS(=O)(=O)c3ccccc3)cc12, the inhibition was 21.9%. CCCOc1ccc(F)cc1-c1cc(C(=O)Nc2ccc(F)cc2)[nH]n1 showed an inhibition of -7.05%. Cc1nc(CNS(=O)(=O)c2cc([N+](=O)[O-])ccc2C)cs1 was tested, and the inhibition was -13.5%. Work on CCOC(=O)C1CCN(C(=O)C(C)(C)NC(=O)Nc2ccccc2Cl)CC1 yielded an inhibition of 25.7%. In the case of COc1ccc(-c2nn(C)c(=O)c3ccccc23)cc1NC(=O)COc1ccccc1, the inhibition is reported as -20.3%. Fc1ccc(-c2csc(-c3ccc(C4SCCS4)cc3)n2)cc1F showed an inhibition of 3.02%. Molecule CSc1ccc(C=Nn2c(-c3ccc(F)cc3)n[nH]c2=S)cc1 has an inhibition of -7.74%. COc1ccc(CC(=O)Nc2nc(-c3ccc(F)c(F)c3)cs2)cc1OC was tested, and the inhibition was 64.1% (active). Work on CN(C)S(=O)(=O)c1cccc(C(=O)N/N=C\c2ccco2)c1 yielded an inhibition of 2.18%. In the case of Cc1nc2ccccc2cc1OCc1ccc(F)cc1, the inhibition is reported as 41.9% (active). With O=C(Nc1ccc(F)cc1)Nc1nnc([C@H]2C[C@H](O)[C@@H](CO)O2)s1 the inhibition was -2.93%. For O=C(Nc1ccc(S(=O)(=O)NCC2CCCO2)cc1)c1ccc(F)cc1 (stereo not given), the inhibition was 45.5% (active). For CCOC(=O)C1(CCOc2ccccc2)CCN(Cc2cc(OC)cc(OC)c2)CC1, the inhibition was 43.4% (active). CC(=O)C1(C(=O)Nc2nccs2)CC(c2ccccc2C(F)(F)F)=NO1 (stereo not given) was tested, and the inhibition was -12.3%. With Cc1cc(C(=O)NNC(=O)CCC2CCCCC2)c(C)o1 the inhibition was 3.17%. CC(CCN1CCC(C(O)(c2ccccc2)c2ccccc2)CC1)Oc1ccc([N+](=O)[O-])cc1Cl (stereo not given) gave an inhibition of 10.1%. With Cc1ccccc1CS(=O)(=O)Cc1ccc(C(=O)Nc2ccc(Cl)cc2)o1 the inhibition was 60.1% (active). For COC(CNC(=O)[C@H](Cc1ccccc1)NC1(C(=O)NC2CCCCC2)CCCCC1)OC, the inhibition was -36.3%. In the case of Cc1ccc(-c2nc(CSCC(=O)NC3CCN(Cc4ccccc4)CC3)c(C)o2)cc1, the inhibition is reported as 44.1% (active). In the case of C#CCNC(=O)C[C@H]1C[C@@]2(C(=O)OC)C(=C[C@H](C(C)C)O[C@@H]2C2CC2)N(Cc2ccco2)C1=O, the inhibition is reported as -5.51%. C=C(C)C1CC23C(=O)C4(C(=O)c5ccccc5)C[C@@]5(C)CCC(CC2C1(C)C)(C4=O)C35OC (stereo not given in full) was tested, and the inhibition was -4.41%. For COc1ccnc(C(=O)N2CCC(Oc3cccnc3)CC2)c1, the inhibition was -26.8%. Molecule O=C(CCl)NC1CCCCN(Cc2cccc(C(F)(F)F)c2)C1=O (stereo not given) has an inhibition of 4.87%. CCOC(=O)c1cc(C(=O)Nc2ccc(S(=O)(=O)Nc3ccc(OC)cc3)cc2)nn1C gave an inhibition of 8.95%. Cc1ccc(-n2c(COc3ccccc3)nnc2SCC(=O)Nc2ccc3c(c2)OCCO3)cc1 gave an inhibition of 9.88%. O=C(Nc1ccccc1Cl)/C(Cl)=C(\Cl)S(=O)c1ccccc1 (stereo not given) was tested, and the inhibition was 99% (active). For NS(=O)(=O)c1ccc(CCNC(=O)c2ccc(Cl)c(S(=O)(=O)N3CCCCCC3)c2)cc1, the inhibition was 60.3% (active). COC(=O)[C@]12C[C@H](CC(=O)NCC34CC5CC(CC(C5)C3)C4)C(=O)N(Cc3ccc(Cl)cc3Cl)C1=C[C@H](COCc1ccccc1)O[C@@H]2C gave an inhibition of -8.65%. In the case of Cc1ccc(-c2nc(C3CCCN(S(=O)(=O)c4ccc(Br)s4)C3)no2)cc1 (stereo not given), the inhibition is reported as 2.13%. With CCOC(=O)[C@@]12CN(C(=O)OC(C)(C)C)CC=C1N(Cc1ccc(OC)cc1)C(=O)[C@H]2CC(=O)NCc1ccc(OC)c(OC)c1 the inhibition was -0.1%. For CC(C)CSc1nnc(-c2cccnc2)n1Cc1ccccc1, the inhibition was 9.79%. O=C(CN1CCC(NC(=O)NCc2ccccc2)CC1)Nc1ccc2c(c1)OCCO2 was tested, and the inhibition was -8.81%. COc1cccc(CSc2nnc(-c3cccnc3)n2Cc2ccccc2)c1 showed an inhibition of 14.1%. In the case of CC(c1ccc(N)cc1)c1cn(C)c2ccccc12 (stereo not given), the inhibition is reported as -16.2%. O=C(CSc1nc2c(c(=O)[nH]1)CCCC2)N1CCCCC1 gave an inhibition of -26.3%. Cc1ccc(NC(=O)Nc2cc(C)nn2-c2ccccc2)cc1 was tested, and the inhibition was -17.6%. With C=C(C)C#CC(Cc1ccccc1)NCC1CC1 (stereo not given) the inhibition was 7.7%. COc1cccc(/C=C2\CC3(OC(C)=O)CCCN2C3)c1 (stereo not given) showed an inhibition of -14.3%. CCCCCCN1CCS(=O)(=O)N(Cc2ccc(C(F)(F)F)cc2)C(C(=O)OC)C1 (stereo not given) showed an inhibition of 1.89%. In the case of Cc1cc(C(=O)NN=C/C=C/c2ccco2)n[nH]1, the inhibition is reported as -13.9%. In the case of O=C(Nc1ccc(S(=O)(=O)N2CCOCC2)cc1)C1CCN(S(=O)(=O)c2ccc(Cl)cc2)CC1, the inhibition is reported as 44.8% (active). For COc1cccc(CNc2nc(NCc3cccs3)nc3ccsc23)c1, the inhibition was 45.6% (active). For C=CCn1c(C)cc(C2=NNC(=NCC)SC2)c1C, the inhibition was 94.5% (active). Work on COc1ccccc1C(=O)CSc1nnc(-c2ccccn2)n1-c1ccccc1 yielded an inhibition of 9.59%. Molecule CCOC(=O)C1C(=O)C=C(c2ccc(OC)cc2)CC1c1ccco1 (stereo not given) has an inhibition of -3.88%. COc1ccc2c(c1)CN1CN(CCc3ccccc3)S(=O)(=O)CC21 (stereo not given) was tested, and the inhibition was 16%. In the case of O=C(C1CCN(S(=O)(=O)c2cccs2)CC1)N1CCCCCC1, the inhibition is reported as -11.4%. Molecule COc1cccc(CNC(=O)CNS(=O)(=O)c2ccc3nc(C)sc3c2)c1OC has an inhibition of 14.5%. In the case of Cc1ccc(NC(=O)c2ccc(S(=O)(=O)NCC3CCCO3)cc2)cc1C (stereo not given), the inhibition is reported as -13.5%. CC(=O)Nc1ccc(OC[C@@H](O)CN2CCC(C(O)(c3ccccc3)c3ccccc3)CC2)cc1 showed an inhibition of -20.7%. For O=C(Nc1cc(F)cc(F)c1)OC1CCC12CCC(c1ccccc1)CC2 (stereo not given), the inhibition was 19%. COP(=O)(O)CNC(=O)OCc1ccccc1 was tested, and the inhibition was -0.48%. Work on COCc1ccc(C(=O)NC2CC(C)(C)Cc3c2cnn3-c2ccc(C)cc2)o1 (stereo not given) yielded an inhibition of -7.12%. Work on COC(=O)C[C@H]1CC[C@H]2[C@H](COc3ccc(NC(=O)C4CC4)cc3C(=O)N2C)O1 yielded an inhibition of -12.2%. With COc1ccc(OC)c(NC(=O)c2cc(-c3cc(F)ccc3OCC3CCCO3)n[nH]2)c1 (stereo not given) the inhibition was 87% (active). In the case of CCc1ccccc1NC(=O)CSc1nnc(-c2cccs2)o1, the inhibition is reported as -16.3%. COc1ccc(CSc2nnc(SCC(=O)Nc3ccccc3C(F)(F)F)s2)cc1 was tested, and the inhibition was -6.32%. Work on COc1ccc(CN2CCOC2=O)cc1OC yielded an inhibition of 12.6%. COC(=O)c1cccc(Cn2ccc3ccc(-c4ccc5ccn(C(=O)C6CCCCC6)c5c4)cc32)c1 gave an inhibition of -12.6%. With CC1(C)CC(N2CCN(C(c3ccccc3)c3ccccc3)CC2)=CC(=[N+]2CCCCC2)C1 the inhibition was 85.2% (active). Molecule COc1ccc(-n2c(COc3ccc(C)cc3)nnc2SCC(=O)Nc2ccc(Oc3ccccc3)cc2)cc1 has an inhibition of 9.67%. COC(=O)[C@]12C[C@H](CC(=O)N3CCOCC3)C(=O)N(Cc3ccc(Cl)cc3Cl)C1=C[C@H](C(C)C)O[C@@H]2C1CC1 was tested, and the inhibition was 1.35%. For CC(C)(C)c1ccc(Oc2ccc(N)cc2)cc1, the inhibition was 100% (active). For Cc1ccc(NC(=O)COc2coc(CN3CCc4ccccc4C3)cc2=O)cc1Cl, the inhibition was 8.3%. Cc1cc(C)nc(NC(=S)N2CCN(c3ccc(C(F)(F)F)cn3)CC2)c1 gave an inhibition of 22.9%. COc1ccc(C(=O)OCCN2CCN(C3CN(Cc4cn(Cc5ccccc5F)nn4)S(=O)(=O)C3)CC2)cc1OC (stereo not given) showed an inhibition of 18.4%. Molecule CCCCn1c(SCC(=O)N2CCCC2=O)nc2cc(S(N)(=O)=O)ccc21 has an inhibition of -5.45%. For CCCOc1ccc(Cc2c(Cl)nc(SC)nc2NC)cc1, the inhibition was 46.9% (active). Work on Cc1nc(C(=O)Nc2ccc(Cl)cc2)sc1C1(C)CC(c2ccccc2)=NO1 (stereo not given) yielded an inhibition of 5.05%. COCC(=O)N[C@@H]1C[C@@H]2O[C@@H](CO)CC[C@@H]2O[C@@H]1CCc1ccc(-c2ccccc2)cc1 showed an inhibition of 1.52%. With CC(=O)OC12CCCN(C1)/C(=C/c1ccncc1)C2 (stereo not given) the inhibition was 3.99%. With COc1ccccc1CCNC(=O)C1CCN(c2nc(C)cc(C)n2)CC1 the inhibition was 1.51%. For CCOC(=O)[C@]12CCCC3=C1N(CCC3)C(=O)[C@@H](CC(=O)NCC13CC4CC(CC(C4)C1)C3)C2, the inhibition was 21.7%. C=C1C(C(C)C)N(C)C2=NC(c3ccccc3)CC(=O)N12 (stereo not given) showed an inhibition of -5.15%. COc1ccc(S(=O)(=O)N2C[C@H]3CON(C)[C@H]3C[C@H]2c2cccc(Br)c2)cc1 showed an inhibition of 10.7%. In the case of O=C(NCc1cccc(C(F)(F)F)c1)c1cccc(S(=O)(=O)N2CCN(Cc3ccccc3)CC2)c1, the inhibition is reported as -3.7%. In the case of NS(=O)(=O)c1ccc(CCNC(=O)CNC(=O)Cc2ccccc2)cc1, the inhibition is reported as 10.1%. Oc1ccc(/C=C/c2c(F)cccc2F)c2cccnc12 showed an inhibition of 14.9%. For O=C1NC[C@@H](Cc2ccc(O)cc2)N(CCc2cccc(F)c2)C1=O, the inhibition was 48.2% (active). For CC(=O)Nc1ccc(S(=O)(=O)N2CCC(C(=O)NC3CC3)CC2)cc1, the inhibition was -8.71%. Cc1ccccc1NC(=O)COC(=O)c1ccc(Sc2ncn[nH]2)c([N+](=O)[O-])c1 was tested, and the inhibition was 13.4%. Work on CCOC(=O)C1=C(N)N2C(=O)C(C)SC2=C(C(=O)OCC)C1c1cc(OC)c(OC)c(OC)c1 (stereo not given) yielded an inhibition of -10.4%. For COC(=O)C1CN(Cc2cn(Cc3ccc(F)cc3)nn2)CCS(=O)(=O)N1Cc1ccc(Cl)cc1 (stereo not given), the inhibition was 7.03%. In the case of O=C(C1CCCN1S(=O)(=O)c1ccccc1)N1CCc2ccccc2C1 (stereo not given), the inhibition is reported as 7.01%. In the case of CCCOC(=O)c1[nH]c2c(c1C)C(=O)CC(c1cc(OC)c(OC)c(OC)c1)C2 (stereo not given), the inhibition is reported as 62.1% (active).
